# From PubChem
# BRCA1 expr act = activators of BRCA1 expression. MCF7-BRCA1-FFLuc reporter, luminescence, 48 h; response scale: scaled: vehicle 0%, 10 µM genistein 100%. Potency, µM (titrated, usually from 46.1 µM), without a hit: at the top dose activation, hits mostly activators. 1.1% of 380,000 active; also: potency is read from the fitted curve at half-maximal effect; nearly all actives have a fitted effect of over 80% in size
#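 Quantitative HTS in MCF7 cells stably reporting BRCA1 expression via firefly luciferase. Compound treatment lasts 48 h at 37 °C in phenol-red free MEM. Activation is expressed relative to genistein at 10 microM and DMSO.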
# ELG1 repair inh = inhibitors of ELG1-dependent DNA repair in HEK293T cells | HEK293T ELG1-luciferase reporter, luminescence, 16 h; DNA damage induced by 5-fluorouridine | Potency, µM (doses to about 46.1 µM), without a hit: top-dose activity change, negative = inhibition, usual class: inhibitors | 2.3% of 330,000 active | AID 504467; also: potency is read from the fitted curve at half-maximal effect; % is scaled to controls: 0 for no effect and ±100 for the full control effect; nearly all actives have a fitted effect of over 55% in size
#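 Reporter activity after DNA damage by 5-fluorouridine is monitored. Compound-treated cells incubate 16 hr at 37 °C, then ONE-Glo is added for 30 min before luminescence reading.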
# RORg inh = ROR gamma (mouse) transcription inhibition | P51450 | Drosophila S2 Gal4-RORgamma UAS-luciferase reporter, 20 h | Potency, µM (highest dose often 53.6 µM), for inactives: at the top dose activity change, negative = inhibition, usual class: inhibitors | 5.4% of 310,000 active | AID 2551; also: potency is read from the fitted curve at half-maximal effect; % is scaled to controls: 0 for no effect and ±100 for the full control effect; nearly all actives have a fitted effect of over 60% in size
# Target sequence (P51450 whole entry, looked up, the tested form may be a part): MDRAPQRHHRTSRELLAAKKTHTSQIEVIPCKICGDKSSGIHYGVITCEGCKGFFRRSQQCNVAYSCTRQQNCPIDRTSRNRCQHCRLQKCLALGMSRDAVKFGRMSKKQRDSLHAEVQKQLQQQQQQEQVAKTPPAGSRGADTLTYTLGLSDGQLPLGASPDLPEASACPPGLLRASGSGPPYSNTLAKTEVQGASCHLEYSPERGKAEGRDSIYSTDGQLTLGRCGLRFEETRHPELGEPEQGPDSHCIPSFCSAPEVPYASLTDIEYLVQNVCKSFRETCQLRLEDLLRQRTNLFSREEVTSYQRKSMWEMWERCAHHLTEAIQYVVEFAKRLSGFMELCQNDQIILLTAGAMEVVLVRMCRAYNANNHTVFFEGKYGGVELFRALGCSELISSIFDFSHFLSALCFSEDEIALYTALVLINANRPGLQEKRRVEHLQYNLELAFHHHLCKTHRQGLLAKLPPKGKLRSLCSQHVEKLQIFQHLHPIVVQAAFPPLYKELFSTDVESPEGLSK
#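 Schneider cells (Drosophila), stable Gal4 DBD–ROR gamma + UAS-luc; 1 hr cmpd preincubation; Cu2+ induction 700 uM final; 20 hr ambient; luminescence.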
# p53 reactivator = restores transcriptional activity of mutant p53 | 0.063% of 320,000 active | H1299 p53-A138V BP100-luciferase reporter, luminescence, 24 h | Potency, µM (highest dose often 92.2 µM), for the others: at the top dose activity change, positive = activation, hits mostly activators; also: potency is read from the fitted curve at half-maximal effect; % of control where 0% means no effect; nearly all actives have a fitted effect of over 45% in size
#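 p53-null H1299 cells stably carrying temperature-sensitive p53-A138V and a BP100-luciferase reporter were pinned with compounds (4-point, 1:5 series) and held 24 hrs at 37 deg C. Luminescence was read 10 min after detection reagent.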
# Gal4-VP16 FLuc = Gal4-VP16 reporter inhibition counter-screen | Potency, µM (series often up to 53.6 µM), without a hit: at the highest dose activity, negative = inhibition, hits mostly inhibitors | 3.5% of 310,000 active | Drosophila S2 Gal4-VP16 UAS-luciferase, luminescence, 20 h;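 also: Gal4-VP16 expression switched on by copper sulfate through the metallothionein promoter; potency is read from the fitted curve at half-maximal effect; % is scaled to controls: 0 for no effect and ±100 for the full control effect; nearly all actives have a fitted effect of over 50% in size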
# Giardia kill = Giardia lamblia killing; activity change, % at 7.66 µM, hits read low; 0.15% of 340,000 active; Giardia lamblia trophozoite viability; in the data active = activity change below about -80%; inconclusive = between about -30% and that limit;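 also: parasites exposed to compound for two days anaerobically before the ATP read; % is scaled to controls: 0 for no effect and ±100 for the full control effect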
#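 Trophozoites 100 cells/well + cpd; 48 hrs, 37 deg C, anaerobic. ATPLite 1-Step added, 15-30 min RT, luminescence read (ATP-based viability).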
# * hit, by the source's call; ? = inconclusive; · = no result given. Sampled rows, rich in hits. Any-hit rate of the full collection: about 7.6%. Unless noted, calls follow the shape of the dose curve; as a rule, active = well fitted curve in the direction sought with a large enough effect; inconclusive = small, poorly fitted or top-dose-only effect, or another doubt; inactive = no such curve, though single readings can be large; an effect the other way counts as inactive or inconclusive.
SMILES,BRCA1 expr act,ELG1 repair inh,RORg inh,p53 reactivator,Gal4-VP16 FLuc,Giardia kill
Cc1ccsc1/C=N/NC(=O)c1nnn(-c2nonc2N)c1CN(C)c1ccccc1,-24%,-15%,4µM*,3%,3.2µM*,?
Cc1ccccc1NCc1ccc(O)c2ncccc12,-84%,-3%,11µM*,10%,11µM*,8
CC(=O)C1N=NCC1c1ccccc1 (stereo not given),-10%,·,·,·,·,6
Cc1ccc(CC(=O)Nc2cc(C)ccn2)cc1,47%,16%,29%,-17%,10%,0
Cc1sc2nc(CSc3ccccc3)nc(NCCN(C)C)c2c1C,-2%,5%,1%,-6%,1%,2
CCCn1c(NC(=O)c2cccc(S(=O)(=O)N3CCCC3)c2)nc2ccccc21,-109%,8.2µM*,2.8µM*,?,6.3µM*,0
COc1ccc(CCNC(=O)c2ccc3c(Cl)c4c(nc3c2)CCCC4)c(OC)c1,-45%,·,·,·,·,·
COC(=O)c1c(C)oc2ccc(N(C(=O)c3ccncc3)S(=O)(=O)c3ccccc3)cc12,-53%,-11%,-27%,-1%,?,6
O=C1C(c2ccnc3ccccc23)=C(O)c2ccccc21,-46%,?,5µM*,?,?,?
COc1ccc(Cn2c(O)c(C=Nc3ccc(O)cc3)c3ccccc3c2=O)cc1,-52%,23µM*,1%,-2%,-28%,-20
C/C=C\C=C/C(=O)Nc1cccc(C2=NOC3(C2)C[C@@H](C(N)=O)N(C(=O)COc2ccc(Cl)cc2)C3)c1 (stereo not given in full),-5%,2%,-7%,-2%,-7%,-22
COc1ccc(-n2c(-c3ccc(Cl)cc3)c[n+]3c2CCCCC3)cc1,-28%,5.8µM*,31%,-1%,-11%,13
COc1ccc(NC(=O)/C(Cl)=C(/Cl)S(=O)Cc2ccccc2)cn1 (stereo not given),-85%,8.2µM*,1µM*,-15%,1.1µM*,-21
COc1ccc(C(C(=O)NC2CCCC2)N(Cc2ccco2)C(=O)c2snc(C(N)=O)c2N)cc1OC (stereo not given),-24%,?,-6%,-3%,6%,-5
CCCCn1c(=N)n(CC(=O)c2ccc([N+](=O)[O-])cc2)c2ccccc21,·,20%,1.3µM*,-7%,-17%,·
CC(C)c1ccc(N(C(=O)c2cc3ccccc3oc2=O)C2C=CS(=O)(=O)C2)cc1 (stereo not given),-11%,?,24%,5%,-4%,-8
COc1ccc2cc(Br)ccc2c1CC(=O)NCC1CCCO1 (stereo not given),0%,?,2%,9%,25%,-10
Cn1nc(C(=O)NCc2ccc(Cl)cc2)c2c1-c1ccccc1S(=O)(=O)C2,-22%,-22%,31%,-1%,2%,-13
